Bioassay records (PubChem BioAssay)
FLuc inh – Photinus pyralis luciferase inhibition. P08659. purified P. pyralis luciferase, luminescence, biochemical. Potency, µM (series often up to 115 µM), usual class: inhibitors. 2.5% of 76,000 active. AID 1347043; also: nearly all actives have a fitted effect of over 65% in size
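Cell-free enzyme assay, 10nM P. pyralis luciferase, luciferin and ATP each at 10uM. Inhibition profiled over a 6-point titration, read as luminescence.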
HEK293 tox – kills HEK 293 cells; HEK 293 viability, ATP luminescence (CellTiter-Glo), 48-72 h; Potency, µM (series often up to 115 µM), actives largely listed as inhibitors; 6.6% of 94,000 active; AID 1345083; also: nearly all actives have a fitted effect of over 60% in size
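ATP-coupled CellTiter-Glo luminescence served as viability read-out, recorded 10 min after reagent addition at room temperature. HEK 293 cells, 250 cells/well, had been incubated with pintool-transferred compound for 48 or 72 hr at 37 degree Celsius.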
3T3 cytotox – cytotoxic compounds in NIH 3T3 cells | Potency, µM (highest dose often 96.7 µM), most hits filed as inhibitors | 4.3% of 94,000 active | AID 1345082 | NIH 3T3 viability, CellTiter-Glo ATP luminescence, 48-72 h; also: nearly all actives have a fitted effect of over 55% in size
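NIH 3T3 cells at 400 cells/well received 23 nL of compound by pintool and were incubated 48 or 72 h at 37 °C. Viability was read as ATP-coupled CellTiter-Glo luminescence.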
hNpr1 antagonist – human Npr1 receptor antagonism | P16066 | HEK293 hNpr1 GloSensor cGMP, ANP-stimulated luminescence | Potency, µM (highest dose often 46.3 µM), most hits filed as inhibitors | 1.6% of 76,000 active; calls by dose curve; also: nearly all actives have a fitted effect of over 60% in size
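Compound pre-incubated 30 min at room temperature on GloSensor-loaded HEK293 cells stably carrying hNpr1 and the pGS-40F cGMP biosensor. Stimulation uses hNppA at 0.1 nM final; luminescence is taken at baseline and 20 min post-agonist.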
Numbers stand for hits; - = inactive; ? = inconclusive; . = not tested or not shown. This is a sample that favours compounds with a hit; in the whole collection about 11% have one here. Unless noted, calls follow the shape of the dose curve; as a rule, active = well fitted curve in the direction sought with a large enough effect; inconclusive = small, poorly fitted or top-dose-only effect, or another doubt; inactive = no such curve, though single readings can be large; an effect the other way counts as inactive or inconclusive.

SMILES	FLuc inh	HEK293 tox	3T3 cytotox	hNpr1 antagonist
COCC(=O)NC1CCN(c2ccnc3ccnn23)CC1	.	-	-	.
Cc1ccsc1-c1[nH]nc2ncc(-c3ccccc3F)nc12	-	71µM	?	-
COCC1CN(S(=O)(=O)Cc2ccc(C)c(C)c2)CC12CCNCC2 (centres undefined)	-	-	-	-
O=C(c1cccc(Cl)c1)N1CCC2(C1)NC(=O)N(Cc1ccc(Cl)cc1)C2=O (centres undefined)	-	?	40µM	?
COc1ccc(OCC2CN(CC(C)C)[S+](=O)([O-])c3cnccc3O2)cc1 (centres undefined)	.	?	-	.
c1csc(CN2CC[C@H](c3nc4ccccc4[nH]3)C2)c1	?	?	100µM	-
COc1ccccc1CN1CCNc2cc(-c3ccnc(C)c3)ncc2C1	70.8µM	89.1µM	?	-
CN1c2cc(C(=O)Nc3ccc(C(F)(F)F)cc3)ccc2C(=O)N2CCCCCC21 (centres undefined)	?	?	?	-
CN(c1cc(=O)c2ccnc(NCc3ccc4c(c3)OCO4)c2o1)C1CCOCC1	-	89.1µM	31.6µM	-
COc1ccc(CN2C=C(C(=O)OCc3noc(-c4ccccc4C)n3)C(C)=NS2(=O)=O)cc1	-	?	?	-
COc1ccccc1-c1cccc(CN2CCCC(C(=O)NCc3ccccc3)C2)c1 (centres undefined)	.	11µM	?	.
Cn1ncc2c(C(=O)Nc3ccccc3F)cc(-c3ccccc3C(F)(F)F)nc21	.	-	-	.
O=C(Nc1cccn2nc(C3CCC3)nc12)c1ccc(F)cc1F	-	-	-	-
COc1ccc(CN2CCNc3cnc(Nc4ccccc4)cc3C2)cc1O	-	?	?	-
CC(C)N1CCC[C@H]1c1nc(-c2ccc(N3CCN(C)CC3)nc2)no1	-	-	-	-
O=C1CCN(CC(O)C(F)(F)F)c2cc3c(cc2CN1Cc1ccco1)OCO3 (centres undefined)	.	-	?	.
COc1cccc(-c2ccc(CN3CCCC(N[S+](=O)([O-])c4cccs4)C3)cc2)c1 (centres undefined)	.	13µM	32µM	.
COc1ccccc1-c1nc2cnccn2c1NCCC(=O)N1CCc2ccccc21	-	20µM	?	-
O=C1Nc2ccccc2C12CCN(S(=O)(=O)c1cccs1)C2 (centres undefined)	-	89µM	?	-
Cc1ccc(CC(=O)N2c3ccccc3CC2c2nnc(C3CCOCC3)o2)cc1 (centres undefined)	-	-	?	-
C=C(C)C(C)(C)C(=O)N1CCCC(N2CCN(c3ccccc3OC)CC2)C1 (centres undefined)	-	?	-	-
CC1(COc2cccnc2)COc2ccc(C(=O)NCc3cnccn3)cc2N1 (centres undefined)	-	?	-	-
CC(C)NC(=O)N1CCN(c2nccc(Nc3ccccc3F)n2)CC1	.	25µM	?	.
O=S(=O)(NCC1CN(CC2CC2)CC12CCCCC2)c1cccc(F)c1 (centres undefined)	.	?	-	.
O=C(NC1CCN(Cc2ccc(-c3ccsc3)cc2)C1)c1ccc(C(F)(F)F)cc1 (centres undefined)	.	-	-	.
SMILES	FLuc inh	HEK293 tox	3T3 cytotox	hNpr1 antagonist
COc1cncc(-c2nc(-c3c(C)noc3C)cc3c2cc(C)n3CCN(C)C)c1	-	89µM	22µM	-
C=CCn1cc2c3c(cccc31)[C@H](CC(C)C)N[C@H](C(=O)NCc1ccc(OC)cc1)C2	-	-	-	-
O=C(Nc1cccc(-c2ccc(N3CCOCC3)nn2)c1)Nc1ccc(F)cc1F	2µM	?	?	-
Cc1cc(F)ccc1-c1[nH]nc2ncc(-c3ccsc3)nc12	-	?	20µM	-
CCC1(O)CCC12CCN(C(=O)CCc1ccc(OC)cc1)CC2 (centres undefined)	.	-	-	.
Cc1nn(-c2ccc(F)cc2)c(C)c1[C@@H]1C=C[C@@H](NC(=O)NC(C)C)C1	63µM	?	?	?
O=C(O)c1ccc([S+](=O)([O-])N2CC(COc3ccccc3)C3(CN(c4ccccc4)C3)C2)cc1 (centres undefined)	-	-	32µM	-
O=c1[nH]c(C2CCCN(Cc3cccc(-c4cccs4)c3)C2)nc2ccc(F)cc12 (centres undefined)	-	31.6µM	31.6µM	?
Cn1cc(CN2CC[C@H](c3nc4ccccc4[nH]3)C2)c2ccccc21	-	50.1µM	?	-
COc1ccc(NC(=O)c2cccc3c2CCN3C(=O)c2ccc(F)cc2)cc1	-	-	-	-
O=C(C1CCCC1)N1CC2(CCN(Cc3ccc(Cl)cc3)C2)Cc2ccccc21 (centres undefined)	.	?	40µM	.
CS(=O)(=O)N1CCCC(C(=O)N2CCC(c3ccccc3)CC2)C1 (centres undefined)	.	-	-	.
COc1ccc2c(c1)OC[C@@H]1CN(CCC#N)C(=O)CCN(C(=O)CC(C)C)[C@H]21	.	-	?	.
COc1cccc(OCC2CN(Cc3cccc(C(F)(F)F)c3)C(=O)c3c(ccnc3-c3ccc(OCC(=O)O)cc3)O2)c1OC (centres undefined)	45µM	-	?	-
O=C(Cc1cccc(Cl)c1)N1CCCC1C(=O)N1CCCC1c1nc2ccncc2[nH]1 (centres undefined)	.	-	-	.
COc1ccc(Cn2ccn3nc4c(c3c2=O)CCCC4)cc1F	-	39.8µM	?	-
Cn1ncc2c(C(=O)Nc3ccccc3F)cc(-c3cccc(C(F)(F)F)c3)nc21	.	-	?	.
Cc1ccc(OCC(=O)N2CCCN(S(C)(=O)=O)c3ccccc32)cc1	-	-	22µM	-
O=C(NCCCN1CCCc2ccccc21)C1Cn2cccc2C(=O)N1Cc1ccccc1 (centres undefined)	-	?	?	-
Cc1ccc(-c2ncc3c(n2)OCCN(c2ccccc2)C3=O)cc1F	?	?	?	7.1µM
COc1ccccc1-n1c(=O)c(C(=O)N2CCN(C(=O)Nc3ccc(Cl)cc3)CC2)nc2cccnc21	.	-	-	.
Cc1ccsc1CN1CCC(Oc2cc(Cl)ccc2C(=O)N2CCCCC2)CC1	-	44.7µM	?	-
CCc1[nH]c2c(CNC(=O)c3n[nH]c4c3CCC4)cc(C)cc2c1C	-	35µM	35µM	-
CNC(=O)c1cn2cc(-c3ccc(OC)cc3)sc2n1	.	71µM	100µM	.
Cc1nn(CCC#N)c(C)c1[C@@H]1C=C[C@@H](NCc2ccc(C(C)C)cc2)C1	-	71µM	?	-
SMILES	FLuc inh	HEK293 tox	3T3 cytotox	hNpr1 antagonist
COCCNC(=O)c1cc(-c2cccc(C(F)(F)F)c2)c2cccn2n1	.	32µM	?	.
COc1ccc(Nc2ccnc(N3CCCC(C(=O)NCc4ccccc4Cl)C3)n2)cc1 (centres undefined)	.	35µM	35µM	.
Cc1cc(C)cc(NC(=O)c2ccc3c(c2)N(C)C2CCCN2C3=O)c1 (centres undefined)	-	70.8µM	-	-
Cc1cccc(CN2CCc3ncc(C(=O)NCCC(C)C)n3CC2)c1	-	39.8µM	?	-
COc1ccc(-n2c(=O)c(C(=O)NCCc3ccc(F)cc3)nc3cccnc32)cc1	.	-	-	.
CN1C(=O)CCC2(CNC(=O)CCc3c[nH]c4ccccc34)CCC=C12 (centres undefined)	.	-	-	.
COCC1(O)CCOC2(CCN(C(=O)c3cccnc3)CC2)C1 (centres undefined)	.	-	-	.
CN1CCC(OC2CCN(C(=O)CCCc3ccccc3)CC2)CC1	28µM	-	-	-
